# Laboratory results published in ChEMBL document CHEMBL3988442, “University of Dundee, Small-Polar-MMV Screening Library” (2021).
# For some assays here: Potency and affinity values are given separately.
# Legend:
# [1] = target: T1, Methionyl-tRNA synthetase, putative (Leishmania donovani (strain BPK282A1)) (UniProt E9BF75); assay: Leishmania donovani Methionine tRNA synthetase (LdMetRS):v7. Dose response assay; type: functional; design: conc 80 nM, time 150 minutes
# T1 sequence (whole entry): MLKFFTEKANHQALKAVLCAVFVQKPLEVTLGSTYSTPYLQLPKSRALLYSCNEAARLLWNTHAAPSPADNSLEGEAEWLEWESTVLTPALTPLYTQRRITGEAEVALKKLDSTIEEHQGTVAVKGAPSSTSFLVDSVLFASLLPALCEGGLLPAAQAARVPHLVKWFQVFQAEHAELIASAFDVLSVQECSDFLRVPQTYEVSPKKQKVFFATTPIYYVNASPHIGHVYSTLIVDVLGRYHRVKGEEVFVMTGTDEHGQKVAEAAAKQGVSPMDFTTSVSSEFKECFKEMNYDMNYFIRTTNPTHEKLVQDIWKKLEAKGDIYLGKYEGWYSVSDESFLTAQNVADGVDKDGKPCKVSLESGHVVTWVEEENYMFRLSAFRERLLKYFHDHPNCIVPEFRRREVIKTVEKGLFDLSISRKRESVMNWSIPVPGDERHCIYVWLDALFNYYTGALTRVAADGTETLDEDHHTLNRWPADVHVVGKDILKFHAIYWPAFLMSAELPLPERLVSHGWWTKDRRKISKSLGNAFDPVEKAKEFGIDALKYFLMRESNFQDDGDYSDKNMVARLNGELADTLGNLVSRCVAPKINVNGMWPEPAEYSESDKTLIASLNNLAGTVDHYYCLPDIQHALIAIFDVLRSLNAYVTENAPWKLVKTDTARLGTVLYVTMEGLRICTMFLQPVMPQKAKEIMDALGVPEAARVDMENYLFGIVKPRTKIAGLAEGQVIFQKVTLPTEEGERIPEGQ
# [2] = target: Protein translocase subunit SecA (Escherichia coli (strain K12)) (UniProt P10408); assay: Assay to Identify E. coli SecA ATPase Inhibitors; type: functional; design: scale not given: direction of the effect not stated beside the values; conditions: 30 µM
# Protein translocase subunit SecA (Escherichia coli (strain K12)), sequence (P10408 whole entry): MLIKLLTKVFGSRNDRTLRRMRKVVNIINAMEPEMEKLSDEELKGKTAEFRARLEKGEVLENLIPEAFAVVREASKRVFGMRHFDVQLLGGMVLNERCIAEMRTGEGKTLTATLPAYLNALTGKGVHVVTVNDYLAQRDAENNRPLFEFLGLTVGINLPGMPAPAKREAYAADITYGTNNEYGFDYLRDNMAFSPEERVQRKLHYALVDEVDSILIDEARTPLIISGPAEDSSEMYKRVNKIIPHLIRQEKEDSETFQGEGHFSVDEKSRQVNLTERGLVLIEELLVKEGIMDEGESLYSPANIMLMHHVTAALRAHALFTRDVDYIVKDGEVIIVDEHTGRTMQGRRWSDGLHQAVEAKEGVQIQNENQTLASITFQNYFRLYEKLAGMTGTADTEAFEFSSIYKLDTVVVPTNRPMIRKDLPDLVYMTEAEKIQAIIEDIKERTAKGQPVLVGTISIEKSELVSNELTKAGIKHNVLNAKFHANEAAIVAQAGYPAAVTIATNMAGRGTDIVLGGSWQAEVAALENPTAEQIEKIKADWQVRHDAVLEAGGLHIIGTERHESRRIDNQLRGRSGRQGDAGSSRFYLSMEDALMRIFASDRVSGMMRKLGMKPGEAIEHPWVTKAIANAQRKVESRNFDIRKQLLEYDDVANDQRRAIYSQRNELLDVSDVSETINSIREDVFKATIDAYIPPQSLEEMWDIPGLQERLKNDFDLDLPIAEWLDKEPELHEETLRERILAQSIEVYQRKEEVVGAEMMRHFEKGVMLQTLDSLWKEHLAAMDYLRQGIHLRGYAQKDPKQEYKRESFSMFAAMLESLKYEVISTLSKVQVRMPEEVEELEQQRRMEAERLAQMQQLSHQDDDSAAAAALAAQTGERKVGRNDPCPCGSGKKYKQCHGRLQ
# [3] = target: T2, Ubiquitin-activating enzyme e1, putative (Leishmania donovani (strain BPK282A1)) (UniProt E9BSI1); assay: Leishmania donovani Ubiquitin Activating Enzyme (LdE1); type: functional; design: scale not given: direction of the effect not stated beside the values; conditions: 30 µM
# T2 sequence (whole entry): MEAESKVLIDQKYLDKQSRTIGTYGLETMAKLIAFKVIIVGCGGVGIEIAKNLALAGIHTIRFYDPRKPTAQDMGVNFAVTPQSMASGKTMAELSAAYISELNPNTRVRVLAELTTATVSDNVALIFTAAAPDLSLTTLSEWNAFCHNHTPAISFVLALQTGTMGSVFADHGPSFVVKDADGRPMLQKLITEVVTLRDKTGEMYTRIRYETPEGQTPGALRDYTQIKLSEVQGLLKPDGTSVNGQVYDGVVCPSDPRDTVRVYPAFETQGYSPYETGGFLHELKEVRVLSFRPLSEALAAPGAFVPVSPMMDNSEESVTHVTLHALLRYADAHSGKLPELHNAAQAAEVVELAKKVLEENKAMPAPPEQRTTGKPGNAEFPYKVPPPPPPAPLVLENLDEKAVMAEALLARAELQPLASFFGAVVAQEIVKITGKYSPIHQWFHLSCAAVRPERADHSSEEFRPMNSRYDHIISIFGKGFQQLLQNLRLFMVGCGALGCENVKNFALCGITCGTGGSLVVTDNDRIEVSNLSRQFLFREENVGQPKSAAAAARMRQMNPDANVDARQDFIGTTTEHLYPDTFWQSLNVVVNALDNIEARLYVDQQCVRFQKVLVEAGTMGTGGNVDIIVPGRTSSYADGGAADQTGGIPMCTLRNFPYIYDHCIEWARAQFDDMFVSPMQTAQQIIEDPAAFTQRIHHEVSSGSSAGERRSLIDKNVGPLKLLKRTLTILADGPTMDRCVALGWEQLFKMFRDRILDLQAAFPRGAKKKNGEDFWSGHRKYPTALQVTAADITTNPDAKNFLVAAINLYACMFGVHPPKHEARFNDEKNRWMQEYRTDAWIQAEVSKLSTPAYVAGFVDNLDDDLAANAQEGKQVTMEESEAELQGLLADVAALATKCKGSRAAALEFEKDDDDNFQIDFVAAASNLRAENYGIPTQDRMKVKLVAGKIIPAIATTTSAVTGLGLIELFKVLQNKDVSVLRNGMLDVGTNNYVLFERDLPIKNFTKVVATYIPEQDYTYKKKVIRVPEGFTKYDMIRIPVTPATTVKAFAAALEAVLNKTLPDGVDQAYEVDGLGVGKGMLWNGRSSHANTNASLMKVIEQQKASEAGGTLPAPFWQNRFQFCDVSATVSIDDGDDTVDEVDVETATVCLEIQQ
# [4] = target: T3, Aspartate--tRNA(Asp/Asn) ligase (Mycobacterium tuberculosis (strain ATCC 25618 / H37Rv)) (UniProt P9WFW3); assay: Assay for Asp RNA synthetase-1 from Mycobacterium tuberculosis; type: functional; design: scale not given: direction of the effect not stated beside the values; conditions: 30 µM; further: in the data most compounds retested in dose-response had high values
# T3 sequence (whole entry): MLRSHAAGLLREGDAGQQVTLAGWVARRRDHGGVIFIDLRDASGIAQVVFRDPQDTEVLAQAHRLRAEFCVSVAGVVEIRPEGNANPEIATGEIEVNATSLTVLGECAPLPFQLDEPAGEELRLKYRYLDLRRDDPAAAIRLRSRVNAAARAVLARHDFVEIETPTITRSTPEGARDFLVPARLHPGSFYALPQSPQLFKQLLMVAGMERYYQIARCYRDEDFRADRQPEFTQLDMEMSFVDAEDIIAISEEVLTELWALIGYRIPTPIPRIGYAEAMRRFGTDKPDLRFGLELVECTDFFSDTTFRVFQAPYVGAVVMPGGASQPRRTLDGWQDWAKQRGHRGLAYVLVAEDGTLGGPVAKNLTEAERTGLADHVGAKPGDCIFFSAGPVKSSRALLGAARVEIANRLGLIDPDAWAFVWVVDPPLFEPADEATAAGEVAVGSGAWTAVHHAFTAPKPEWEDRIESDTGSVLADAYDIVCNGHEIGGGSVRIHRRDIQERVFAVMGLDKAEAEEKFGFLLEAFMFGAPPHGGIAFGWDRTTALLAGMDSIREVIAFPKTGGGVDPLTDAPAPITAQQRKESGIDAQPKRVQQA
# [5] = target: AMP-activated protein kinase, AMPK (Homo sapiens) (UniProt P54646+O43741+P54619+Q9UGJ0+Q9Y478+Q13131+Q9UGI9); assay: AMP-dependent Kinase enzyme assay. An in vitro enzyme assay that detects ADP turnover that is directly proportional to AMPK activity. This uses naive AMPK that is activated during the assay with MK-8722; type: functional; design: scale not given: direction of the effect not stated beside the values; conditions: 30 µM
# [6] = target: Sialic acid-binding Ig-like lectin 9 (Homo sapiens) (UniProt Q9Y336); assay: Hs-Siglec9 ALPHAscreen SOP 20170721; design: scale not given: direction of the effect not stated beside the values; conditions: 10 µM
# Sialic acid-binding Ig-like lectin 9 (Homo sapiens), sequence (Q9Y336 whole entry): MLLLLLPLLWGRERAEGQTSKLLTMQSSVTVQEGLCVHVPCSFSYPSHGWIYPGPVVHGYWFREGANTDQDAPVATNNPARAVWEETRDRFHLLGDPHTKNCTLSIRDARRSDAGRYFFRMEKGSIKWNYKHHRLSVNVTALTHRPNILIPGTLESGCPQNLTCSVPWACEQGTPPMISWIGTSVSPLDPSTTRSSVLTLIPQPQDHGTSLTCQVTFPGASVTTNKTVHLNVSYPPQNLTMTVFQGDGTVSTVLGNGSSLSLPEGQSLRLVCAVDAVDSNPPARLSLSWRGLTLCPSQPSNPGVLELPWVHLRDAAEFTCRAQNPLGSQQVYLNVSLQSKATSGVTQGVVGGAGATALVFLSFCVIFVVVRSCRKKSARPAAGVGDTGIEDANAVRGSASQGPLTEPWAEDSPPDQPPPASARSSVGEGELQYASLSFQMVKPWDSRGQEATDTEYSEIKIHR
# Trypanosoma cruzi = assay: Trypanosoma cruzi phosphomannomutase and mannose-1-phosphate guanylyltransferase assay; type: functional; design: scale not given: direction of the effect not stated beside the values; conditions: 10 µM
# [7] = target: T4, Arginase-2, mitochondrial (Homo sapiens) (UniProt P78540); assay: in vitro enzyme assay to detect the production of urea directly proportional to the activity of Arginase II; type: functional; design: scale not given: in the data most compounds retested in dose-response had high values; conditions: 33.3 µM
# T4 sequence (whole entry): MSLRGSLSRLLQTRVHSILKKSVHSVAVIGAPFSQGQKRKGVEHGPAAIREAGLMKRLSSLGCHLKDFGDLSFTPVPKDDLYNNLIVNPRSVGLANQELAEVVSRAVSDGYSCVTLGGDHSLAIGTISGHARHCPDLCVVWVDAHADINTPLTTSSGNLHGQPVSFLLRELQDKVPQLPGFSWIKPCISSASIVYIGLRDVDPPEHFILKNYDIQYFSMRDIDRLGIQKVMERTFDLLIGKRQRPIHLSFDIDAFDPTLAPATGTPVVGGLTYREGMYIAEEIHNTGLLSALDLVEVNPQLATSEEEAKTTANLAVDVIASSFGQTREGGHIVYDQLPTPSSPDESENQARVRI
# [8] = target: T5, Proteasome subunit beta (Trypanosoma cruzi) (UniProt O96673); assay: Trypanosoma cruzi proteasome chymotrypsin-like activity (TcProtChymo) assay.; type: functional; design: scale not given: in the data most compounds retested in dose-response had high values; conditions: 9.37 µM
# T5 sequence (whole entry): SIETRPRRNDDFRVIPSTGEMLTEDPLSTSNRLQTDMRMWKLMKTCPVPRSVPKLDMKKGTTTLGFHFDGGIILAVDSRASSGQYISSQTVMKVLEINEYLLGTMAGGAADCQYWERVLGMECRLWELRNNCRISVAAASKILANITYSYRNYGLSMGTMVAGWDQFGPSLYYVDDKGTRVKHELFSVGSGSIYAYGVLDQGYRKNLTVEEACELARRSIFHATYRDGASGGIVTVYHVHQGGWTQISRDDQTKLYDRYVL
# Homo sapiens = species: Homo sapiens; assay: To identify inhibition of the IFN signalling (Jak-Stat) pathway via expression of an eGFP reporter gene under the control of an IFN-stimulated response element (ISRE) containing MxA promoter.; type: functional; design: scale not given: direction of the effect not stated beside the values; conditions: 30 µM
# [9] = target: Shiga toxin 2 (Escherichia coli O157:H7) (UniProt P09385+P09386); assay: E. coli 0.157:H7 Shiga Toxin SOP - stx2 screening assay; type: functional; design: scale not given: direction of the effect not stated beside the values; conditions: 30 µM
# [10] = target: T6, Tyrosyl-tRNA synthetase, putative (Trypanosoma cruzi (strain CL Brener)) (UniProt Q4DSP6); assay: Trypanosoma cruzi tyrosyl tRNA synthetase (TcYRS) _High Tyrosine SOP; type: functional; design: scale not given: in the data most compounds retested in dose-response had high values; conditions: 30 µM
# T6 sequence (whole entry): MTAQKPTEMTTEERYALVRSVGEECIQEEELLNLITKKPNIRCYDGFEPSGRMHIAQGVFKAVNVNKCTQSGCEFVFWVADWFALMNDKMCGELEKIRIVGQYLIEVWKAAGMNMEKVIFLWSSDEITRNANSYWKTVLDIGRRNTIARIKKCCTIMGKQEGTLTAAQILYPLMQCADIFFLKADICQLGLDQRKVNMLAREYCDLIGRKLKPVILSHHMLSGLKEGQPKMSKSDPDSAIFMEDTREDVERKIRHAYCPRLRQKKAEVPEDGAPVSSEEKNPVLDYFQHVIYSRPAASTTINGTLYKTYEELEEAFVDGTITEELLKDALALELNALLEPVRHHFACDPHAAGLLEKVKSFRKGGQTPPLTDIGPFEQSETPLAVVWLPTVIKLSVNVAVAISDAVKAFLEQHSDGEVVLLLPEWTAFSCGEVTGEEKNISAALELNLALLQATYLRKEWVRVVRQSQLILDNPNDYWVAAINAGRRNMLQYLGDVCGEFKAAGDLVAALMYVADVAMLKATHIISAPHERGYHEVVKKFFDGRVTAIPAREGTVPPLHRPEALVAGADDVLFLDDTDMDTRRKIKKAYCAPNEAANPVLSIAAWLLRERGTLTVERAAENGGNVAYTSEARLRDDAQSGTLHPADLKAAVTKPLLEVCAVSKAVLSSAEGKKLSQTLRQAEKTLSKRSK
# [11] = target: T6, Tyrosyl-tRNA synthetase, putative (Trypanosoma cruzi (strain CL Brener)); assay: Trypanosoma cruzi tyrosyl tRNA synthetase (TcYRS) SOP; type: functional; design: scale not given: direction of the effect not stated beside the values; conditions: 30 µM
# [12] = target: Chromo domain-containing protein 1 (Saccharomyces cerevisiae (strain ATCC 204508 / S288c) (Baker's yeast)) (UniProt P32657); assay: ScCHD-1 Enzyme Inhibition Assay; type: functional; design: scale not given: in the data most compounds retested in dose-response had high values; conditions: 30 µM
# Chromo domain-containing protein 1 (Saccharomyces cerevisiae (strain ATCC 204508 / S288c) (Baker's yeast)), sequence (P32657 whole entry, the tested form may be a part): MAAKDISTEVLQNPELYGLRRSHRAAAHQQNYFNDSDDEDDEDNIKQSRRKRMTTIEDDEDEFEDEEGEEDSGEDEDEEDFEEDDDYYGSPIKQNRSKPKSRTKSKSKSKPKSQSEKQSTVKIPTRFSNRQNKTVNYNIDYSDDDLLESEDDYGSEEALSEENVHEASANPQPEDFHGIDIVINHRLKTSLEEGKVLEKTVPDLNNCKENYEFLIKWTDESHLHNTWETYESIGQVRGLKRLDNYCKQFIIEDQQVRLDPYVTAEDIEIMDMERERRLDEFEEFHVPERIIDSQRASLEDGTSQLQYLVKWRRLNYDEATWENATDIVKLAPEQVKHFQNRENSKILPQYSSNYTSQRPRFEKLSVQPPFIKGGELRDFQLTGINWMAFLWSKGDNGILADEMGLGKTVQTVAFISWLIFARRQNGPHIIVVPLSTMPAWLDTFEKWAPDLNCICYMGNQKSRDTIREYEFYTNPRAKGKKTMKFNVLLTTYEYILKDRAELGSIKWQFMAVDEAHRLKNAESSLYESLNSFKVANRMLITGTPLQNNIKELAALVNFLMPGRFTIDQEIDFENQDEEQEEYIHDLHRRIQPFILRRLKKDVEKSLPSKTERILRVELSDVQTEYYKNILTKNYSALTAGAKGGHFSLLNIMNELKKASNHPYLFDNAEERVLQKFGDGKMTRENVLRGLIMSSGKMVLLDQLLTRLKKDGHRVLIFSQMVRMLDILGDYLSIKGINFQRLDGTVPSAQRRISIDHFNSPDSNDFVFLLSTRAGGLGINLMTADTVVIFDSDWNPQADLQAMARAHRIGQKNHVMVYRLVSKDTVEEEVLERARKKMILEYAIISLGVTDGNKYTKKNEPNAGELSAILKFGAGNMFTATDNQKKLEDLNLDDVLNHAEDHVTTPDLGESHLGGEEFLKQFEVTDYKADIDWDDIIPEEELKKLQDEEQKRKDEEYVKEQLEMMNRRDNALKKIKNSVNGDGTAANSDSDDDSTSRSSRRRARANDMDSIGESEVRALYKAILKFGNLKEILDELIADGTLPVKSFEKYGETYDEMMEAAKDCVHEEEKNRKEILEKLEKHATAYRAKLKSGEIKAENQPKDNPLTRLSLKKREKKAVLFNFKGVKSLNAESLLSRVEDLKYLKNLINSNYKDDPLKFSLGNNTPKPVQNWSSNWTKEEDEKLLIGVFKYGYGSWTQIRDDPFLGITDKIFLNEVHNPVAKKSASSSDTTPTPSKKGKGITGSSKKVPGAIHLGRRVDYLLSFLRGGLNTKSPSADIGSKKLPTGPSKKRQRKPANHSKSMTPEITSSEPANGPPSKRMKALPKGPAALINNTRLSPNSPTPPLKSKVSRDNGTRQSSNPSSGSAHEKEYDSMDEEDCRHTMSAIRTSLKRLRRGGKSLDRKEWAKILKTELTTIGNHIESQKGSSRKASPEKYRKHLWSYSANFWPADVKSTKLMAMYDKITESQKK
structure (smiles),measurement,setting,value
Clc1cc(Cl)cc(CNCCc2ccccc2)c1,PXC50,"[1]; BOTTOM -4.203249798, HILLSLOPE 1.160005452, MAX_EFFECT 61.75908222, TOP 67.85944211",3.6
Oc1cc(Cl)cc(Cl)c1,PXC50,[1]; MAX_EFFECT 13.49809886,< 3
same,PXC50,[1]; MAX_EFFECT 17.06263499,< 3
O=C1CC[C@@H]2[C@@H](CCN2Cc2ccncc2)N1c1ccccc1,Percent Effect,[2],-3.22%
same,Percent Effect,[3],-8%
same,Percent Effect,[4],0.204%
same,Percent Effect,[5],-13.7%
same,Percent Effect,[6],8.87%
same,Percent Effect,Trypanosoma cruzi,-2.7%
same,Percent Effect,[7],0.896%
same,Percent Effect,[8],11.1%
same,Percent Effect,Homo sapiens,-5.31%
same,Percent Effect,[9],-8.6%
same,Percent Effect,[10],5.21%
same,Percent Effect,[11],7.5%
same,Percent Effect,[12],-2.91%
Cc1cc(C(F)(F)F)nc(N2CCN3CCCC3C2)n1 (stereo not given),PXC50,[1]; MAX_EFFECT 10.18276762,< 4
same,PXC50,[1]; MAX_EFFECT 10.96605744,< 4
Cc1cc(Cl)cc(Cl)c1O,PXC50,[1]; MAX_EFFECT 7.127429806,< 3
same,PXC50,[1]; MAX_EFFECT 14.63878327,< 3
Oc1ccc(Cl)cc1Cl,PXC50,[1]; MAX_EFFECT 9.315589354,< 3
same,PXC50,[1]; MAX_EFFECT 10.1511879,< 3
CN(C)c1ncc2c(n1)C1(CCN(CC3CC3)C1)COC2 (stereo not given),Percent Effect,[2],2.42%
same,Percent Effect,[3],0%
same,Percent Effect,[4],0.342%
same,Percent Effect,[5],0.164%
same,Percent Effect,[6],8.71%
same,Percent Effect,Trypanosoma cruzi,-4.37%
same,Percent Effect,[7],0.798%
same,Percent Effect,[8],13.1%
same,Percent Effect,Homo sapiens,-7.22%
same,Percent Effect,[9],-16.3%
same,Percent Effect,[10],7.29%
same,Percent Effect,[11],11.1%
same,Percent Effect,[12],-5.42%
